The values that follow come from the supplement of paper PMC6518042.

The first test deals with Pectobacterium parmentieri SCC3193. As to the kind of experiment: DuctApe activity index (growth/respiration on compound as sole nutrient source, blank-subtracted) (activity index (0-3)); higher = stronger utilization of the compound, active = 3 or more. To be noted: nutrient role (plate category): carbon. The method, then:
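Biolog Phenotype Microarray plates PM1, PM2A (carbon), PM3 (nitrogen) and PM4 (phosphorus/sulfur) inoculated with P. parmentieri SCC3193 in M9-C minimal salts medium with Biolog dye A, and read in the OmniLog for 46 h. Each well was tested in triplicate and the experiment was run twice. DuctApe computed a blank-subtracted activity index (AV, 0-3) from the mean curves; growth is positive at AV >= 3 and negative at AV <= 2.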
Regarding `NCCC[C@H](N)C(=O)O` [L-Ornithine], the DuctApe activity index is 0 (inactive).

For the molecule `O=C[C@@H](O)[C@H](O[C@@H]1O[C@H](CO)[C@H](O)[C@H](O)[C@H]1O)[C@H](O)CO` [3-O-b-D-Galactopyranosyl-D-Arabinose], the DuctApe activity index is 1 (inactive).

Consider `O=C(O)C[C@@H](O)C(=O)O` [D-Malic acid], for which the DuctApe activity index was 0 (inactive).

Turning to `O=C(O)[C@]1(O)C[C@@H](O)[C@@H](O)[C@H](O)C1` [Quinic acid], the DuctApe activity index is 0 (inactive).

As for `CC(=O)N[C@@H]1C(O)O[C@H](CO)[C@@H](O)[C@@H]1O` (stereo partly drawn) [N-Acetyl-D-Mannosamine], the DuctApe activity index is 0 (inactive).

Turning to `Cc1cn([C@H]2C[C@H](O)[C@@H](CO)O2)c(=O)[nH]c1=O` [Thymidine], the DuctApe activity index is 1 (inactive).

Turning to `C[C@H](O)C(=O)O` [L-Lactic acid], the DuctApe activity index is 2 (inactive).

On to `Nc1ncnc2c1ncn2[C@@H]1O[C@H](CO)[C@@H](O)[C@H]1O` [Adenosine], for which the DuctApe activity index is 1 (inactive).

`N[C@H](CO)C(=O)O` [D-Serine]: the DuctApe activity index was 0 (inactive).

Take `O[C@@H]1[C@H](O)[C@H](O)CO[C@H]1O` [D-Ribose]: the DuctApe activity index was 3 (active).

In the case of `O=C(O)C[C@H](O)C(=O)O` [L-Malic acid], the DuctApe activity index is 3 (active).

Consider `O=C(O)[C@@H](O)[C@H](O)[C@H](O)[C@@H](O)C(=O)O` [Mucic acid], for which the DuctApe activity index is 3 (active).

Turning to `O=C1CC[C@@H](C(=O)O)N1` [L-Pyroglutamic acid], the DuctApe activity index is 0 (inactive).

On to `O=C(CO)[C@@H](O)[C@H](O)[C@H](O)CO[C@H]1O[C@H](CO)[C@@H](O)[C@H](O)[C@H]1O` [Palatinose], for which the DuctApe activity index was 0 (inactive).

`OCC1(O)OC[C@@H](O)[C@H](O)[C@@H]1O` (stereo partly drawn) [D-Tagatose]: the DuctApe activity index was 0 (inactive).

`O=C(O)CCC(=O)C(=O)O` [a-Ketoglutaric acid]: the DuctApe activity index was 0 (inactive).

`NCCO` [2-Aminoethanol]: the DuctApe activity index is 0 (inactive).

Consider `O=C[C@H](O)[C@@H](O)[C@H](O)[C@H](O)COP(=O)(O)O` [D-Glucose-6-Phosphate], for which the DuctApe activity index is 3 (active).

Take `OC[C@H](O)C(O)[C@@H](O)CO` [L-Arabitol]: the DuctApe activity index was 0 (inactive).

With `NCC(=O)O` [Glycine], the DuctApe activity index was 0 (inactive).

`NC(=O)C[C@H](N)C(=O)O` [L-Asparagine]: the DuctApe activity index is 3 (active).

Still in this test, the particulars now being: nutrient role (plate category): nitrogen.
As to `NCCC[C@H](N)C(=O)O` [L-Ornithine], the DuctApe activity index was 0 (inactive).

Turning to `CC(=O)N[C@@H]1C(O)O[C@H](CO)[C@@H](O)[C@@H]1O` (stereo partly drawn) [N-Acetyl-D-Mannosamine], the DuctApe activity index was 0 (inactive).

`Cc1cn([C@H]2C[C@H](O)[C@@H](CO)O2)c(=O)[nH]c1=O` [Thymidine]: the DuctApe activity index was 0 (inactive).

For the molecule `Nc1nc2c(ncn2[C@@H]2O[C@H](CO)[C@@H](O)[C@H]2O)c(=O)[nH]1` [Guanosine], the DuctApe activity index is 0 (inactive).

In the case of `Nc1ncnc2c1ncn2[C@@H]1O[C@H](CO)[C@@H](O)[C@H]1O` [Adenosine], the DuctApe activity index is 2 (inactive).

`N[C@H](CO)C(=O)O` [D-Serine]: the DuctApe activity index was 0 (inactive).

`O=C1CC[C@@H](C(=O)O)N1` [L-Pyroglutamic acid]: the DuctApe activity index was 0 (inactive).

Regarding `NCC(=O)O` [Glycine], the DuctApe activity index is 0 (inactive).

As to `C[C@H](N)C(=O)N[C@@H](CC(=O)O)C(=O)O`, the DuctApe activity index is 1 (inactive).

With `NC(=O)C[C@H](N)C(=O)O` [L-Asparagine], the DuctApe activity index is 2 (inactive).

The test is the same for the next values; noted with them: nutrient role (plate category): phosphate & sulphur.
On to `O=P(O)(O)OP(=O)(O)O` [Pyrophosphate], for which the DuctApe activity index was 1 (inactive).

As for `NC(N)=S` [Thiourea], the DuctApe activity index is 0 (inactive).

As for `N[C@H](CS)C(=O)O` [D-Cysteine], the DuctApe activity index is 1 (inactive).

As to `O=c1ccn([C@@H]2O[C@H](CO)[C@@H](O)[C@H]2OP(=O)(O)O)c(=O)[nH]1` [Uridine 2`-Monophosphate], the DuctApe activity index was 2 (inactive).

In the case of `CC(=O)N[C@@H](CS)C(=O)O` [N-Acetyl-L-Cysteine], the DuctApe activity index was 1 (inactive).

On to `CS(=O)(=O)O` [Methane Sulfonic acid], for which the DuctApe activity index is 0 (inactive).

As for `Nc1ccn([C@@H]2O[C@H](CO)[C@@H](OP(=O)(O)O)[C@H]2O)c(=O)n1` [Cytidine 3`-Monophosphate], the DuctApe activity index was 2 (inactive).

As to `O=C[C@H](O)[C@@H](O)[C@H](O)[C@H](O)COP(=O)(O)O` [D-Glucose-6-Phosphate], the DuctApe activity index is 2 (inactive).

Take `O=C(O)C(O)COP(=O)(O)O` [D-3-Phospho-Glyceric acid]: the DuctApe activity index is 2 (inactive).
